Measurements: PubChem BioAssay AID1159580 (chemical genetic matrix, 2015)
Several values for one entry are separate records, joined by “and”; a condition that tells them apart may be missing. Identical values can stand only once. Hit rate of the full screen: of about 5,500 compounds, about 2,000 (36%) were called active. Another 18% or so got no clear call; they are omitted. No stated cut-off is given here; in the data, active means normalized growth mostly below about 0.91 (no sharp cut-off); inconclusive means no clear call, values can overlap the other calls; inactive means mostly above about 0.92. Some of the results follow.

Experiment: chemical genetic growth profiling, strain panel (AID 1159580);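 further: tested at 20 µM; growth read once vehicle control cultures reached saturation at 30 °C; 1 = growth at the plate median or of vehicle wells; lower values mean less growth of the strain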
Conditions: growth OD

Measured: normalized growth

CC1OC1P(=O)(O)O (stereo unspecified)
inactive: S. cerevisiae deletion strains, locus YKL009W, strain mrt4, active compounds read low 0.991 | S. cerevisiae deletion strains, locus YKL068W, active compounds read low 0.988 | S. cerevisiae deletion strains, locus YKL085W, strain MDH1 (second series), active compounds read low 0.978 | S. cerevisiae deletion strains, locus YKL085W, strain MDH1, active compounds read low 0.978 | S. cerevisiae deletion strains, locus YKL160W, strain elf1, active compounds read low 0.971 | S. cerevisiae deletion strains, locus YKL190W, strain CNB1, active compounds read low 1 | S. cerevisiae deletion strains, locus YKR001C, strain vps1, active compounds read low 0.992 | S. cerevisiae deletion strains, locus YKR026C, strain gcn3, active compounds read low 1 | S. cerevisiae deletion strains, locus YKR091W, strain srl3, active compounds read low 0.988 | S. cerevisiae deletion strains, locus YLL001W, strain dnm1, active compounds read low 0.982 | S. cerevisiae deletion strains, locus YLL026W, active compounds read low 0.985 | S. cerevisiae deletion strains, locus YLL041C, strain sdh2, active compounds read low 0.999 | S. cerevisiae deletion strains, locus YLR027C, strain aat2, active compounds read low 0.975 | S. cerevisiae deletion strains, locus YLR039C, strain RIC1, active compounds read low 0.991 | S. cerevisiae deletion strains, locus YLR058C, strain SHM2, active compounds read low 0.996 | S. cerevisiae deletion strains, locus YLR102C, strain apc9, active compounds read low 0.99 | S. cerevisiae deletion strains, locus YLR221C, strain rsa3, active compounds read low 0.974 | S. cerevisiae deletion strains, locus YLR258W, strain gsy2, active compounds read low 0.979 | S. cerevisiae deletion strains, locus YLR262C, strain YPT6 (second series), active compounds read low 0.987 | S. cerevisiae deletion strains, locus YLR262C, strain YPT6, active compounds read low 0.956 | S. cerevisiae deletion strains, locus YLR268W, strain sec22, active compounds read low 0.986 | S. cerevisiae deletion strains, locus YLR320W, strain mms22, active compounds read low 0.958 | S. cerevisiae deletion strains, locus YLR330W, strain CHS5, active compounds read low 0.992 | S. cerevisiae deletion strains, locus YLR342W, strain FKS1 (second series), active compounds read low 0.963 | S. cerevisiae deletion strains, locus YLR342W, strain FKS1, active compounds read low 0.983 | S. cerevisiae deletion strains, locus YLR357W, strain rsc2, active compounds read low 0.954 | S. cerevisiae deletion strains, locus YLR370C, strain arc18, active compounds read low 0.999 | S. cerevisiae deletion strains, locus YLR371W, strain rom2, active compounds read low 0.977 | S. cerevisiae deletion strains, locus YLR384C, strain iki3, active compounds read low 0.995 | S. cerevisiae deletion strains, locus YLR418C, strain cdc73, active compounds read low 0.963 | S. cerevisiae deletion strains, locus YML016C, strain PPZ1, active compounds read low 0.99 | S. cerevisiae deletion strains, locus YML032C, strain rad52, active compounds read low 0.997 | S. cerevisiae deletion strains, locus YML120C, strain ndi1, active compounds read low 0.998 | S. cerevisiae deletion strains, locus YML124C, strain tub3, active compounds read low 0.992 | S. cerevisiae deletion strains, locus YMR058W, strain fet3, active compounds read low 0.998 | S. cerevisiae deletion strains, locus YMR078C, strain ctf18, active compounds read low 0.982 | S. cerevisiae deletion strains, locus YMR125W, strain sto1, active compounds read low 1.01 | S. cerevisiae deletion strains, locus YMR129W, active compounds read low 1.01 | S. cerevisiae deletion strains, locus YMR205C, strain PFK2, active compounds read low 0.962 | S. cerevisiae deletion strains, locus YMR223W, strain ubp8, active compounds read low 0.971 | S. cerevisiae deletion strains, locus YMR231W, strain pep5, active compounds read low 0.991 | S. cerevisiae deletion strains, locus YMR263W, strain SAP30, active compounds read low 1.01 and 1 | S. cerevisiae deletion strains, locus YMR307W, strain GAS1, active compounds read low 0.94 | S. cerevisiae deletion strains, locus YNL067W, strain RPL9B, active compounds read low 1.03 | S. cerevisiae deletion strains, locus YNL071W, strain lat1, active compounds read low 1 | S. cerevisiae deletion strains, locus YNL128W, strain TEP1, active compounds read low 0.986 | S. cerevisiae deletion strains, locus YNL153C, strain GIM3, active compounds read low 1.15 | S. cerevisiae deletion strains, locus YNL175C, strain NOP13, active compounds read low 0.984 | S. cerevisiae deletion strains, locus YNL197C, strain WHI3, active compounds read low 0.988 | S. cerevisiae deletion strains, locus YNL209W, strain ssb2, active compounds read low 0.981 | S. cerevisiae deletion strains, locus YNL224C, strain SQS1, active compounds read low 0.983 | S. cerevisiae deletion strains, locus YNL233W, strain BNI4, active compounds read low 1 | S. cerevisiae deletion strains, locus YNL248C, strain rpa49, active compounds read low 1.03 | S. cerevisiae deletion strains, locus YNL250W, strain rad50, active compounds read low 0.952 | S. cerevisiae deletion strains, locus YNL271C, strain bni1, active compounds read low 0.993 | S. cerevisiae deletion strains, locus YNL298W, strain CLA4, active compounds read low 0.994 | S. cerevisiae deletion strains, locus YNL307C, strain MCK1, active compounds read low 0.98 | S. cerevisiae deletion strains, locus YNL322C, strain KRE1 (second series), active compounds read low 0.967 | S. cerevisiae deletion strains, locus YNL322C, strain KRE1, active compounds read low 0.996 and 0.98 | S. cerevisiae deletion strains, locus YNR049C, strain mso1, active compounds read low 1 | S. cerevisiae deletion strains, locus YNR052C, strain pop2, active compounds read low 0.978 | S. cerevisiae deletion strains, locus YOL006C, strain TOP1, active compounds read low 1.02 | S. cerevisiae deletion strains, locus YOL012C, strain htz1 1.02 | S. cerevisiae deletion strains, locus YOL147C, strain pex11, active compounds read low 0.98 | S. cerevisiae deletion strains, locus YOR001W, strain rrp6, active compounds read low 0.971 | S. cerevisiae deletion strains, locus YOR061W, strain CKA2, active compounds read low 0.987 | S. cerevisiae deletion strains, locus YOR069W, strain VPS5, active compounds read low 0.992 | S. cerevisiae deletion strains, locus YOR070C, strain gyp1, active compounds read low 0.981 | S. cerevisiae deletion strains, locus YOR080W, strain dia2, active compounds read low 1 | S. cerevisiae deletion strains, locus YOR083W, strain WHI5 (second series), active compounds read low 0.997 | S. cerevisiae deletion strains, locus YOR083W, strain WHI5, active compounds read low 0.95 | S. cerevisiae deletion strains, locus YOR106W, strain vam3, active compounds read low 0.986 | S. cerevisiae deletion strains, locus YOR136W, strain idh2, active compounds read low 0.994 | S. cerevisiae deletion strains, locus YOR144C, strain elg1, active compounds read low 0.989 | S. cerevisiae deletion strains, locus YOR184W, strain ser1, active compounds read low 0.972 | S. cerevisiae deletion strains, locus YOR265W, strain rbl2, active compounds read low 0.977 | S. cerevisiae deletion strains, locus YOR270C, strain vph1, active compounds read low 1.07 | S. cerevisiae deletion strains, locus YOR290C, strain snf2, active compounds read low 0.992 | S. cerevisiae deletion strains, locus YOR316C, strain cot1, active compounds read low 0.993 | S. cerevisiae deletion strains, locus YPL051W, strain arl3, active compounds read low 0.977 | S. cerevisiae deletion strains, locus YPL055C, strain LGE1, active compounds read low 1.06 | S. cerevisiae deletion strains, locus YPL078C, strain atp4, active compounds read low 0.993 | S. cerevisiae deletion strains, locus YPL106C, strain sse1, active compounds read low 0.959 | S. cerevisiae deletion strains, locus YPL240C, strain hsp82, active compounds read low 0.997 | S. cerevisiae deletion strains, locus YPL241C, strain CIN2, active compounds read low 0.996 | S. cerevisiae deletion strains, locus YPR119W, strain clb2, active compounds read low 0.99 | S. cerevisiae deletion strains, locus YPR141C, strain kar3, active compounds read low 0.985 | S. cerevisiae deletion strains, locus YPR163C, strain tif3, active compounds read low 0.979 | S. cerevisiae deletion strains, locus YPR167C, strain met16, active compounds read low 0.987 | S. cerevisiae deletion strains, strain wtn01, active compounds read low 0.967 | S. cerevisiae strains, strain wild type, active compounds read low 1
